Reference: PubChem BioAssay (NCI)
About 83,000 compounds went through this panel and 20% of them were active in at least one assay; those are over-represented in the sample as a whole.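 Step 1: grow cells in 96-well plates. Step 2: add test compound at a single concentration. Step 3: incubate 48 h. Step 4: record percent growth.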 Unmarked numbers belong to inactive results. Calls of active or inactive are those of the source. How the source made its calls: active means growth percent below 10; inactive means the rest.

These compounds were tested on MOLT-4 leukemia (assay: NCI-60 one-dose screen, 48 h (100 = growth as untreated, 0 = no growth, -100 = all killed)). Details: 10 µM unless noted.

Question: How did the growth turn out when `COc1ccc2[nH]cc(-c3csc4nc(-c5ccccc5)cn34)c2c1` was run?
Answer: 19.7%

Question: Which growth does the source give for `COc1cc(Cn2cc3c(c2)-c2onc(CN4CCCC4)c2CC3)cc(OC)c1OC` here?
Answer: 91.8%

Question: `COC(=O)/C=C/c1c(C2(C)NC(=O)c3ccccc3N2)c(=O)oc2ccc(Cl)cc12` (stereo not drawn) was tested. Which growth did it give?
Answer: 101%

Question: How did the growth turn out when `Cc1ccc2c(c1)Oc1nc(N)c(C#N)c(N)c1C2Sc1ccc(F)cc1` (stereo not drawn) was run?
Answer: -16.6% (active)

Question: With `COc1ccc(Cn2cc3c(c2-c2cc(OC)c(OC)c(OC)c2)CCc2c(CN4CCCC4)noc2-3)cc1` as the compound, how does the growth read?
Answer: 18.3%

Question: For `COc1ccc(Cn2cc3c(c2-c2cc(OC)c(OC)c(OC)c2)CCc2c(CN4CCOCC4)noc2-3)cc1`, which growth is on record?
Answer: 22.7%

Question: Which growth does the source give for `CCNC(=O)N1CCc2cc(OC)c(OCCc3ccc(OC)cc3)cc2C1c1ccc([N+](=O)[O-])cc1C` (stereo not drawn) here?
Answer: 26.1%

Question: Which growth does the source give for `COc1ccc([C@@H]2[C@@H](O)C(=O)N2c2cc(OC)c(OC)c(OC)c2)cc1F` here?
Answer: 15.8%

Question: How did the growth turn out when `Cc1ccc(-c2nnc(SCc3ccc(O)c4ncccc34)n2-c2ccccc2)cc1` was run?
Answer: 8.15% (active)

Question: Which growth does the source give for `COc1cc2oc(-c3cccc(C(=O)N[C@@H](CC(C)C)C(=O)OC(C)(C)C)c3)cc(=O)c2c(OC)c1OC` here?
Answer: 62.1%

Question: How did the growth turn out when `Cc1ccc(S(=O)(=O)N(CC[C@@H]2C[C@H]2c2cc3ccccc3o2)S(=O)(=O)c2ccc(C)cc2)cc1` was run?
Answer: 88.8%

Question: With `Brc1ccccc1/C=N/Nc1nc(N/N=C/c2ccccc2Br)nc(N2CCOCC2)n1` as the compound, how does the growth read?
Answer: 72.6%

Question: Which growth does the source give for `CC1=NC2=NC(=O)/C(=C3/N=C(C)C=C(c4ccccc4)N3N)NN2C(c2ccccc2)=C1` here?
Answer: 104%

Question: How did the growth turn out when `CN(C)CCN(C)c1ccc2ncc(C#Cc3cncc(C(=O)Nc4ccc(CN5CCN(C)CC5)c(C(F)(F)F)c4)c3)n2n1` was run?
Answer: 3.55% (active)

Question: How did the growth turn out when `NC(N)=Nc1ccc(Oc2cccc(Nc3ccc(Br)c(C(F)(F)F)c3)c2)cn1` was run?
Answer: -35.6% (active)

Question: How did the growth turn out when `COc1cc(Cn2cc3c(c2)-c2onc(CN4CCOCC4)c2CC3)cc(OC)c1OC` was run?
Answer: 98.3%

Question: How did the growth turn out when `Cc1cc(-c2ccc(Cl)cc2)n(Cc2nnc(SCC(=O)Nc3ccc(S(N)(=O)=O)cc3)n2-c2ccc([N+](=O)[O-])cc2)n1` was run?
Answer: 54.4%

Question: How did the growth turn out when `COc1ccc(C(=O)CSc2nc3c(c(Nc4ccc(S(N)(=O)=O)cc4)n2)CCCC3)cc1` was run?
Answer: 75.7%

Question: With `CCn1c(SCC(=O)Nc2cccc(C(=O)/C=C/c3cc(OC)c(OC)c(OC)c3)c2)nc2ccccc2c1=O` as the compound, how does the growth read?
Answer: 22.4%

Question: How did the growth turn out when `Nc1ncc(-c2ccc(NS(=O)(=O)c3ccc(Cl)c(Cl)c3)cc2)[nH]1` was run?
Answer: 73.9%

Question: With `Cc1nn(-c2ccccc2)c2ncnc(N/N=C/c3ccccc3O)c12` as the compound, how does the growth read?
Answer: 14.3%

Question: With `COc1cc(-c2nnc(SCc3ccc(O)c4ncccc34)n2-c2ccccc2)cc(OC)c1OC` as the compound, how does the growth read?
Answer: 4.98% (active)

Question: With `Oc1ccc(CSc2nnc(-c3ccc(Cl)cc3)n2-c2ccccc2)c2cccnc12` as the compound, how does the growth read?
Answer: 28.5%

Question: With `CCc1ccc(SC2c3ccc(N(CC)CC)cc3Oc3nc(N)c(C#N)c(N)c32)cc1` (stereo not drawn) as the compound, how does the growth read?
Answer: -8.26% (active)

Question: How did the growth turn out when `CS(=O)(=O)Nc1cc(-c2ccc3ncc(C#N)c(NCc4ccccc4O)c3c2)cnc1Cl` was run?
Answer: -0.509% (active)

Question: `NS(=O)(=O)c1ccc(Nc2cc(-c3ccccc3)nc(SCC(=O)c3ccccc3)n2)cc1` was tested. Which growth did it give?
Answer: 105%

Question: With `c1ccc(C(c2nc3ncncc3[nH]2)N2CSc3nc4ccccc4n3C2)cc1` (stereo not drawn) as the compound, how does the growth read?
Answer: 104%

Question: Which growth does the source give for `COCCNc1ccc2ncc(C#Cc3cncc(C(=O)Nc4ccc(CN5CCN(C)CC5)c(C(F)(F)F)c4)c3)n2n1` here?
Answer: 5.84% (active)

Question: `O=c1c2ccccc2nc(COc2ccccc2)n1NS(=O)(=O)c1ccc(Cl)cc1` was tested. Which growth did it give?
Answer: 69.5%

Question: `NC(N)=Nc1ccc(Oc2cccc(Nc3ccc(Cl)c(C(F)(F)F)c3)c2)cn1` was tested. Which growth did it give?
Answer: -39% (active)

Question: For `O=C1CC(=O)N2CSCN(C(c3ccccc3)c3nc4ncncc4[nH]3)C2=N1` (stereo not drawn), which growth is on record?
Answer: 112%

Question: Which growth does the source give for `COc1cc(/C=N/NC(=O)c2cn(C3CC3)c3c(OC)c(N4CC5CCCNC5C4)c(F)cc3c2=O)ccc1O` (stereo not drawn) here?
Answer: 2.34% (active)

Question: For `C[C@H](CCC(=O)NCc1ccc(C(=O)Nc2ccccc2N)cc1)[C@H]1CC[C@H]2[C@@H]3[C@@H](O)C[C@@H]4C[C@H](O)CC[C@]4(C)[C@H]3CC[C@]12C`, which growth is on record?
Answer: 10.7%

Question: Which growth does the source give for `N#Cc1cn(Cc2ccc(Cl)cc2Cl)c(C(=O)c2ccc(Br)cc2)c1N` here?
Answer: 98.9%

Question: `CCNC(=O)N1CCc2cc(OC)c(OCCc3ccc(OC)nc3)cc2C1c1ccc(OC)cc1C` (stereo not drawn) was tested. Which growth did it give?
Answer: 25.8%

Question: How did the growth turn out when `C=CCn1c(-c2nc3ccc(C(=C(C#N)C#N)c4ccccc4)cc3[nH]2)cc2cc(Br)ccc21` was run?
Answer: 36.4%

Question: Which growth does the source give for `Cc1ccc(S(=O)(=O)NCCNc2nc(Nc3ccc(N4CCN(C)CC4)cc3)nc3ccsc23)cc1` here?
Answer: 79.1%

Question: With `COc1cc2nc(Cl)nc(Nc3cccc(C4=Nc5c(N)nc(N)nc5NC(c5ccc(Cl)cc5)C4)c3)c2cc1OC` (stereo not drawn) as the compound, how does the growth read?
Answer: 10%
